Out of some 310,000 compounds screened, about 14,000 (4.5%) showed an effect of 50% or more. Effects have a minus sign here. The entries come from a sample that favours strong results as a whole.
biological target: human ether-à-go-go-related gene (hERG) potassium channel (human, UniProt Q12809); assay: primary screen, population patch clamp on CHO cells stably expressing hERG; higher = less effect of the substance
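Note: peak tail current of the secondary pulse compared with the same well before compound.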

Sequence of human ether-à-go-go-related gene (hERG) potassium channel (Q12809 whole entry, looked up): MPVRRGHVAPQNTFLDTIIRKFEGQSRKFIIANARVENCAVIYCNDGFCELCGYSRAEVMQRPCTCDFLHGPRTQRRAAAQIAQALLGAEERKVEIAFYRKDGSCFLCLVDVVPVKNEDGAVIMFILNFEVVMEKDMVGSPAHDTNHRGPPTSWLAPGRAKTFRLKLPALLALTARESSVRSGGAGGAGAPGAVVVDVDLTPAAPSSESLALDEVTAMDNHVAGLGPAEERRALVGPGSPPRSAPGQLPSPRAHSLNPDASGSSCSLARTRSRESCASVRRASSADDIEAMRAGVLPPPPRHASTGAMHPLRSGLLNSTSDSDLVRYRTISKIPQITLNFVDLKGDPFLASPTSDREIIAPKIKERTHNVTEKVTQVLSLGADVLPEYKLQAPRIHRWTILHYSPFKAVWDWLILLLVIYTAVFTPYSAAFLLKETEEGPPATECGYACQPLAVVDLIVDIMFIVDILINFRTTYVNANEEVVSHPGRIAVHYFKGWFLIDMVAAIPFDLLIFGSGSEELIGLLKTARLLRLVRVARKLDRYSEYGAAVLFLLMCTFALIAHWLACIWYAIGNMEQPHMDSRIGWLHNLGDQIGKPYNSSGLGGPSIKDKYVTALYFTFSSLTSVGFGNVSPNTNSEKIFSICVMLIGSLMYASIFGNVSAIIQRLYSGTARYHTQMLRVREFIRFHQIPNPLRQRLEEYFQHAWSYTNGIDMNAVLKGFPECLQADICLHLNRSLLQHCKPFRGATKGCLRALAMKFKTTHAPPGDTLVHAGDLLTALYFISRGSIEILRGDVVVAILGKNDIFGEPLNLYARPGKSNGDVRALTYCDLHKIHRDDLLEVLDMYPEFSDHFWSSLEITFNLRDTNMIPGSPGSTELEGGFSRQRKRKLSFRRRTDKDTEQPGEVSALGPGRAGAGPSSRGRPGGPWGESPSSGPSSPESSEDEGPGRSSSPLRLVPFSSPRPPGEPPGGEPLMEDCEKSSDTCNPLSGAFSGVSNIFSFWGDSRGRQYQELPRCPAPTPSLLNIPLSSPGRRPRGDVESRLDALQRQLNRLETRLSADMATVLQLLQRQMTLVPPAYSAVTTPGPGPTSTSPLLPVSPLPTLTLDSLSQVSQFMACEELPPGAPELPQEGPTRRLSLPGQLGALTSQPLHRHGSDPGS

SMILES	hERG current change (%, negative = inhibition) at 10uM [%]
CCCc1ccc2oc(C(=O)N3CCC(COC)C3)c(C)c2c1 (stereo not shown)	-38.4
COc1cccc(CN(C)CC(=O)NCc2ccccc2Cl)c1OC	-7.66
Cc1n[nH]c(=O)c2c(NC(=O)CSc3nc4ccccc4c(=O)n3-c3ccc(OC(F)F)cc3)oc(C)c12	-59.2
COc1ccc(S(=O)(=O)N2CCCC(C(=O)NCc3ccc(F)cc3)C2)cc1 (stereo not shown)	6.39
COc1ccc(C(=O)N2CCN(C)C(=O)[C@@H]2C)cc1OC1CCN(C(C)=O)CC1	12.6
CC1CC(C)CN(c2ccc(-n3cnnn3)cc2[N+](=O)[O-])C1 (stereo not shown)	-18.4
Cc1ccccc1Nc1nnc(C)c(=O)[nH]1	-11.3
O=C(Nc1cccc(Cl)c1)c1cnn2cccnc12	7.19
CN(CCNC(=O)CN1CCN(Cc2ccccc2Cl)C1=O)Cc1ccccc1	-30.4
Cc1ccc(CN2CCN(Cc3ccc(OCCO)cc3)CC2CCO)o1 (stereo not shown)	1.29
CCc1ccc(OCC2c3cc(OC)c(OC)cc3CCN2C(C)=O)cc1 (stereo not shown)	-11.5
COCCn1c(SCC(=O)N2CCCCCC2)nc2c([nH]c3ccccc32)c1=O	-5.06
Cc1csc(NC(=O)CCc2c(C)nc3cc(-c4cccc(F)c4)nn3c2C)n1	-17.3
CCSc1ccccc1C(=O)N1CCCC1	-5.81
Cc1cc(=O)cc(C)n1-c1ccc(F)cc1F	0.384
CCOc1cc2[nH]c(=S)n(CCCOC)c(=O)c2cc1OCC	-12.1
Cc1nc([N+](=O)[O-])c(N2CCN(Cc3ccccc3)CC2)n1Cc1ccccc1	-64.3
Cc1cccc(N(C(=O)Cc2cccs2)C(C(=O)NC2CCCC2)c2ccncc2)c1 (stereo not shown)	8.83
CCOC(=O)C1(Cc2ccccc2)CCN(Cc2cccn2-c2cccnc2)CC1	-39
CC(C)CCNC(=O)c1csc2c1CCCCC2	2.04
O=c1c2ccccc2[nH]c(=S)n1CCN1CCN(Cc2ccccc2)CC1	-19.8
Cn1c(SCC(=O)Nc2ccc(Cl)cc2F)nnc1-c1ccco1	-59.4
N/C(=N\S(=O)(=O)c1ccccc1)c1ccc([N+](=O)[O-])cc1	-30
CCCNC(=O)c1c(N)n(-c2cccc(OC)c2)c2nc3ccccc3nc12	-5.21

SMILES	hERG current change (%, negative = inhibition) at 10uM [%]
CCC(=O)Nc1cc2nn(-c3ccc(OC)cc3)nc2cc1C	0.0727
O=c1c2cc(NC(=S)NCc3ccccn3)ccc2nc2n1CCCCC2	-6.42
Cc1cc(=O)oc2cc(OCC(=O)N3CCN(C(=O)C4COc5ccccc5O4)CC3)ccc12 (stereo not shown)	-53.6
[O-][N+]1=C(c2cccs2)CN(O)C1	8.57
O=C(NCCOc1ccccc1F)c1ccc2c(=O)n3c(nc2c1)CCC3	-20.8
COc1ccc(CCNc2cc(C)nc3c(-c4ccc(Cl)cc4)c(C)nn23)cc1OC	15.5
Cc1ccccc1OCC(=O)Nc1ccc(N2CCN(C)CC2)c(Cl)c1	-68.8
c1ccc(-n2ncc3c(NCc4ccccn4)ncnc32)cc1	0.854
COc1ccccc1NS(=O)(=O)c1cccc(C(=O)NCC2(N(C)C)CCCCC2)c1	-22.2
CCSc1ccccc1C(=O)Nc1ccc([N+](=O)[O-])cc1OC	-51.9
O=C(COC(=O)CNS(=O)(=O)c1ccc(F)c(F)c1F)NC1CCCC1	4.16
N#Cc1ccc(CSc2ccc(S(=O)(=O)N3CCCC3)cn2)cc1	-67.2
CCN1C(=O)CC(NCc2ccc3c(c2)OCO3)C1=O (stereo not shown)	-9.23
CN(C)C(=O)NC(Nc1cccc([N+](=O)[O-])c1)C(Cl)(Cl)Cl (stereo not shown)	-27.1
CN1CCC(=O)N([C@H](COc2ccccc2)Cc2ccccc2)CC1	-28.5
O=C(CN(Cc1ccccc1)C(=O)CCC(=O)Nc1ccccn1)NCCc1ccccc1	-52.4
CCN(C(=O)c1cc2c(=O)n3ccccc3nc2n1CCCOC)C1CCCCC1	-2.32
O=C(CCC(=O)OCC(=O)c1ccc(-c2ccccc2)cc1)Nc1cccc(Cl)c1	1.65
CCN(CC)S(=O)(=O)c1ccc(OC)c(NC(=O)CSc2cc(C)ccc2C)c1	-13.3
CCc1ccc(C(=O)Nc2cc3c(cc2Cl)OCCCO3)cc1	23.5
CCCNC(=O)c1onc(CSc2nc3ccccc3[nH]2)c1C(=O)NCCC	-35.7
Cc1ccc2c(c1)c(/C=C/c1cc[n+](C)cc1)c(C)n2C.[I-]	-10.9
CN(C)CCCNC(=O)/C(=C\c1ccc(-c2ccc(Br)cc2)o1)NC(=O)c1ccccc1	-75.1
Cc1nonc1NC(=O)OC1CCCCC1	1.97

SMILES	hERG current change (%, negative = inhibition) at 10uM [%]
COc1ccc(OCC(=O)Nc2ccc(N3CCN(C(=O)c4ccccc4)CC3)c(Cl)c2)cc1	-19.4
CCOC(=O)Cc1csc(SCC(=O)c2c(N)n(CC(C)C)c(=O)n(C)c2=O)n1	-2.23
Cc1cc(=O)oc2cc(OCC(=O)N/N=C/c3ccccc3O)ccc12	23.9
CCOC(=O)C1CCN(C2CCN(Cc3nc(-c4ccccc4)no3)CC2)CC1	-71.5
Cc1cc(N2CCCCC2)nc2ccccc12	-9.74
Cc1cc(=O)n(C2CCS(=O)(=O)C2)[nH]1 (stereo not shown)	14.7
COc1ccc(Cc2nc3c4c(ncn3n2)Oc2c(ccc3ccccc23)C4c2ccc(OC)c(OC)c2)cc1 (stereo not shown)	14.7
O=C1c2ccccc2C(=O)N1CN(C(=O)COc1ccc(Cl)cc1Cl)c1cccc(F)c1	1.4
C/C(=N\NC(=O)c1ccco1)c1cc(Cl)sc1Cl	-6.11
O=C(Nc1c(F)cc(F)cc1Br)c1cccnc1	8.61
COc1ccccc1CN1CCN(C(=O)COc2ccccc2)CC1	-8.47
CC1Cc2ccccc2N1C(=S)NC(=O)C1(C)CC1(Cl)Cl (stereo not shown)	30.1
O=C1CC2(CCN(S(=O)(=O)c3ccccc3)CC2)Oc2ccccc21	-84.6
Cc1cccc(CCNC(=O)Cn2ncc3c([nH]c4ccccc43)c2=O)c1	14.2
CCOC(=O)C1(Cc2ccccc2)CCCN(CCCn2cccn2)C1 (stereo not shown)	-14.2
COc1cccc(C(=O)C2CCCN(C(=O)CCc3scnc3C)C2)c1 (stereo not shown)	-12.7
CCOc1ccccc1NC(=O)Nc1ccc(OC)nc1	14.7
CCOCCCNC(=S)NC1CC2CCC(C1)N2Cc1ccccc1 (stereo not shown)	-23
O=C(CCCCCN1C(=O)CCC1=O)Nc1ccc2c(c1)OCCO2	8.47
FC(F)(F)c1ccccc1CN1CCCC(N2CCN(c3ccccc3)CC2)C1 (stereo not shown)	-0.712
COc1ccc(OCC(=O)Nc2ccc(C(=O)Nc3ccccc3C(=O)O)cc2)cc1	23.2
CCCCN(C(=O)CN1CC(C)OC(C)C1)c1c(N)n(CC(C)C)c(=O)[nH]c1=O (stereo not shown)	9.06
CCCSCCCNC(=O)Cn1cc2c(n1)CCC(C)C2 (stereo not shown)	-12.8
COc1cnc(SC)nc1Nc1ccc(C#N)cc1	-66.8

SMILES	hERG current change (%, negative = inhibition) at 10uM [%]
CC(C)S(=O)(=O)N1CCN(c2ccnc3cc(Cl)ccc23)CC1	-71.6
COc1ccccc1CCNC(=O)CCn1c(=O)c2cccn2c2ccc(F)cc21	5.9
COc1ccc(NC(C)=O)cc1C#N	19.3
COc1ccc(S(=O)(=O)N2CCCCCC2)cc1C(=O)N(C)Cc1ccc(C)cc1	-40.3
CCCCCCNc1cc(C)oc(=O)c1C(C)=O	-34.2
COc1ccc(N2CCN(C(=O)Cn3cnc4c(cnn4-c4ccc(C)cc4)c3=O)CC2)cc1	-9.24
N#Cc1ccc(OCC(=O)OCCCOC(=O)COc2ccc(C#N)cc2)cc1	-66.8
CCC(C)NC(=O)Nc1ccccc1F (stereo not shown)	-24.5
C/C(=N\NC(=O)CN1CCN(Cc2ccc(C)cc2)CC1)c1ccncc1	-74.8
O=C(CCC(=O)N1CCCc2ccccc21)N1CCN(S(=O)(=O)c2ccccc2)CC1	-9.26
CC(C)c1ccc(NC(=O)C(c2ccccc2)N2CCN(C(=O)c3ccco3)CC2)cc1 (stereo not shown)	-69.8
CC1CCN(CCNC(=O)c2ccc3c(=O)n(Cc4ccc(Cl)cc4)c(=S)[nH]c3c2)CC1	-15.8
CCOc1ccc(OCC)c(NC(=O)CN2CCN(C(=O)c3ccco3)CC2)c1	-59
Cc1ccccc1N(CC(=O)NC1CCCCC1)C(=O)c1csnn1	8.46
CCCOP(=O)(OCCC)C(Nc1ccc(C(C)C)cc1)c1ccc([N+](=O)[O-])cc1 (stereo not shown)	3.7
O=C(Nn1c(C2CCCCC2)nc2ccccc2c1=O)c1ccc(Cl)c([N+](=O)[O-])c1	-9.26
C=CCn1cccc(C(=O)Nc2ccc(C)c(C)c2)c1=O	-71.9
Cc1cc(=O)n2nc(N3CCCC(C(=O)N4CCN(c5ccccc5)CC4)C3)sc2n1 (stereo not shown)	-53.5
O=C1CCCc2c1cc(C(=O)NCc1ccco1)c(=O)n2-c1ccc(Cl)cc1	-69.3
Cc1ccc(SCC(=O)NC(=O)NCCC(C)C)c(C)c1	-1.09
COc1ccc(NC(=O)C2CCCN(c3c4c(nc5ncnn35)CCC4)C2)cc1OC (stereo not shown)	-11.7
CCCN(CCC)CCNC(=O)c1cc2c(-c3ccccc3F)nn(C)c2s1	-47.2

Source: paper PMC4336329 (PLoS ONE, 2015)
